Test results from PubChem BioAssay (NCATS).
Inconclusive results are not listed. Where a call stands in place of a potency, no number is given. Activity calls are given as the source filed them. Calls come from the whole dose curve; as a rule, active = well fitted inhibition curve with a large enough effect; inconclusive = small, poorly fitted or top-dose-only effect; inactive = flat fitted curve, though single readings scatter.

Columns and labels:
Assay in all cases: qHTS profiling for inhibitors of Plasmodium falciparum proliferation (AID 504749); note: nearly all actives have a fitted effect of over 60% in size
Details in all cases: P. falciparum in erythrocytes, SYBR Green DNA, 72 h; series mostly up to 28.7 µM
CP315 = system: CP315
Procedure, shortened: (§1)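 SYBR Green fluorescence (ex 485 nm, em 535 nm) reports parasite DNA after 72 h compound exposure of infected red cells at 0.3% parasitemia, 2.5% hematocrit; signal normalized to 0.29 uM artemisinin and vehicle wells.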

CP325 = system: CP325
Procedure, shortened: as §1

CP329 = system: CP329
Procedure, shortened: as §1

CP335 = system: CP335
Procedure, shortened: as §1

DFO2036 = system: DFO2036
Procedure, shortened: as §1

DIV14 = system: DIV14
Procedure, shortened: as §1

DIV17 = system: DIV17
Procedure, shortened: as §1

DIV30 = system: DIV30
Procedure, shortened: as §1

Dd2 = system: Dd2
Procedure, shortened: as §1

ECU = system: ECU
Procedure, shortened: as §1
Potency is the fitted concentration of half-maximal effect.

| Structure (SMILES) | Potency (CP315) | Potency (CP325) | Potency (CP329) | Potency (CP335) | Potency (DFO2036) | Potency (DIV14) | Potency (DIV17) | Potency (DIV30) | Potency (Dd2) | Potency (ECU) |
| --- | --- | --- | --- | --- | --- | --- | --- | --- | --- | --- |
| O=C1CCO1 | inactive | inactive | inactive | inactive | inactive | inactive | inactive | inactive | inactive | inactive |
| O=C(O)C(Cl)(Cl)Cl | inactive | inactive | inactive | inactive | inactive | inactive | inactive | inactive | inactive | inactive |
| S=C=S | inactive | inactive | inactive | inactive | inactive | inactive | inactive | inactive | inactive | inactive |
| O=C(NC(=O)c1c(F)cccc1F)Nc1ccc(Cl)c(Oc2ncc(C(F)(F)F)cc2Cl)c1 | inactive | inactive | inactive | inactive | inactive | inactive | inactive | inactive | inactive | inactive |
| Clc1ccc(Cl)cc1 | inactive | inactive | inactive | inactive | inactive | inactive | inactive | inactive | inactive | inactive |
| CC[N+](C)(CC)CCOC(=O)C(O)(c1ccccc1)c1ccccc1 | inactive | inactive | inactive | inactive | inactive | inactive | inactive | inactive | inactive | inactive |
| [O]=[Cr](=[O])([OH])[O][Cr](=[O])(=[O])[OH] | inactive | inactive | inactive | inactive | inactive | inactive | inactive | inactive | inactive | inactive |
| Clc1ccc(C2(Cn3cncn3)OCCO2)c(Cl)c1 | inactive | inactive | inactive | inactive | inactive | inactive | inactive | inactive | inactive | inactive |
| C[CH2][Hg][S]c1ccccc1C(=O)O | 4260 nM (active) | 1690 nM (active) | 1690 nM (active) | 1350 nM (active) | 2000 nM (active) | 1900 nM (active) | 1510 nM (active) | 4260 nM (active) | 2240 nM (active) | 3160 nM (active) |
| CC(Cc1ccccc1)NC=O (centres undefined) | inactive | inactive | inactive | inactive | inactive | inactive | inactive | inactive | inactive | inactive |
| NCC(O)c1cccc(O)c1 (centres undefined) | inactive | inactive | inactive | inactive | inactive | inactive | inactive | inactive | inactive | inactive |
| CC(=O)O[C@H]1CC[C@H]2[C@@H]3CCC4=CC(=O)CCC4=C3C=C[C@]12C | inactive | inactive | inactive | inactive | inactive | inactive | inactive | inactive | inactive | inactive |
| CC(C)(O)C1C2OC(=O)C1C1(O)CC3OC34C(=O)OC2C14C (centres undefined) | inactive | inactive | inactive | inactive | inactive | inactive | inactive | inactive | inactive | inactive |
| O=[N+]([O-])c1cc(I)c(O)c(I)c1 | inactive | inactive | inactive | inactive | inactive | inactive | inactive | inactive | inactive | inactive |
| O=C(OCCN1CCCCC1)C(O)(c1ccccc1)c1ccccc1 | inactive | inactive | inactive | inactive | inactive | inactive | inactive | inactive | inactive | inactive |
| Clc1ccccc1Cl | inactive | inactive | inactive | inactive | inactive | inactive | inactive | inactive | inactive | inactive |
| C=CCN1CC[C@]23c4c5ccc(O)c4O[C@H]2[C@@H](O)C=C[C@H]3[C@H]1C5 | inactive | inactive | inactive | inactive | inactive | inactive | inactive | inactive | inactive | inactive |
| O=[N+]([O-])c1ccc(F)c([N+](=O)[O-])c1 | inactive | inactive | inactive | inactive | inactive | inactive | inactive | inactive | inactive | inactive |
| O=[N+]([O-])C(Br)(CO)CO | inactive | inactive | inactive | inactive | inactive | inactive | inactive | inactive | inactive | inactive |
| C=CCN(C1=NCCN1)c1c(Cl)cccc1Cl | inactive | inactive | inactive | inactive | inactive | inactive | inactive | inactive | inactive | inactive |
| CCOC(=O)c1ccccc1C(=O)OCC | inactive | inactive | inactive | inactive | inactive | inactive | inactive | inactive | inactive | inactive |
| O=C(CCl)c1ccc(Oc2ccc(C(=O)CCl)cc2)cc1 | inactive | inactive | inactive | inactive | inactive | inactive | inactive | inactive | inactive | inactive |
| C[C@]12CCC(=O)C[C@@H]1CC[C@@H]1[C@@H]2CC[C@]2(C)[C@@H](O)CC[C@@H]12 | inactive | inactive | inactive | inactive | inactive | inactive | inactive | inactive | inactive | inactive |

| Structure (SMILES) | Potency (CP315) | Potency (CP325) | Potency (CP329) | Potency (CP335) | Potency (DFO2036) | Potency (DIV14) | Potency (DIV17) | Potency (DIV30) | Potency (Dd2) | Potency (ECU) |
| --- | --- | --- | --- | --- | --- | --- | --- | --- | --- | --- |
| O=C(NCNC(=O)NC1C(=O)NC(=O)N1CO)NC1C(=O)NC(=O)N1CO (centres undefined) | inactive | inactive | inactive | inactive | inactive | inactive | inactive | inactive | inactive | inactive |
| COC1=CC=C2[C@H]3Cc4ccc(OC)c5c4[C@@]2(CCN3C)[C@H]1O5 | inactive | inactive | inactive | inactive | inactive | inactive | inactive | inactive | inactive | inactive |
| O=S(=O)(O)c1cc(O)ccc1O | inactive | inactive | inactive | inactive | inactive | inactive | inactive | inactive | inactive | inactive |
| CN1c2ccccc2C(NCCCCCCC(=O)O)c2ccc(Cl)cc2S1(=O)=O (centres undefined) | inactive | inactive | inactive | inactive | inactive | inactive | inactive | inactive | inactive | inactive |
| O=CC=O | inactive | inactive | inactive | inactive | inactive | inactive | inactive | inactive | inactive | inactive |
| O=C1CN(O)C(c2ccccc2)=c2cc(Cl)ccc2=N1 | inactive | inactive | inactive | inactive | inactive | inactive | inactive | inactive | inactive | inactive |
| Cn1sc(Cl)cc1=O | inactive | inactive | inactive | inactive | inactive | inactive | inactive | inactive | inactive | inactive |
| C[N+]1(C)CCCCC1COC(=O)C(O)(c1ccccc1)c1ccccc1 (centres undefined) | inactive | inactive | inactive | inactive | inactive | inactive | inactive | inactive | inactive | inactive |
| C=CCN1CCC23c4c5ccc(O)c4O[C@H]2C(=O)CC[C@@]3(O)C1C5 (some centres undefined) | inactive | inactive | inactive | inactive | inactive | inactive | inactive | inactive | inactive | inactive |
| O=C1CCCCC1CN1CCCCC1 (centres undefined) | inactive | inactive | inactive | inactive | inactive | inactive | inactive | inactive | inactive | inactive |
| ClCC1CO1 (centres undefined) | inactive | inactive | inactive | inactive | inactive | inactive | inactive | inactive | inactive | inactive |
| CC(C)CCON=O | inactive | inactive | inactive | inactive | inactive | inactive | inactive | inactive | inactive | inactive |
| CCC1(C)CC(=O)NC(=O)C1 | inactive | inactive | inactive | inactive | inactive | inactive | inactive | inactive | inactive | inactive |
| CCCC(C)C1(CC)C(=O)NC(=O)NC1=O (centres undefined) | inactive | inactive | inactive | inactive | inactive | inactive | inactive | inactive | inactive | inactive |
| COc1ccc(OC)c(C(O)C(C)N)c1 (centres undefined) | inactive | inactive | inactive | inactive | inactive | inactive | inactive | inactive | inactive | inactive |
| CNC(=O)OCC[N+](C)(C)C | inactive | inactive | inactive | inactive | inactive | inactive | inactive | inactive | inactive | inactive |
| [N-]=[N+]=CC(=O)OCC(N)C(=O)O (centres undefined) | inactive | inactive | inactive | inactive | inactive | inactive | inactive | inactive | inactive | inactive |
| c1ccc2cc(CC3=NCCN3)ccc2c1 | inactive | inactive | inactive | inactive | inactive |  | inactive | inactive | inactive | inactive |
| CC(N)Cc1ccc(O)cc1 (centres undefined) | inactive | inactive | inactive | inactive | inactive | inactive | inactive | inactive | inactive | inactive |
| O=Cc1ccco1 | inactive | inactive | inactive | inactive | inactive | inactive | inactive | inactive | inactive | inactive |
| c1ccc2sc(SNC3CCCCC3)nc2c1 | inactive | inactive | inactive | inactive | inactive | inactive | inactive | inactive | inactive | inactive |
| CCC1(c2ccccc2)C(=O)NC(=O)NC1=O | inactive | inactive | inactive | inactive | inactive | inactive | inactive | inactive | inactive | inactive |
| O[C@H]1[C@H]2[C@H](O)CCCN2C[C@H]1O | inactive | inactive | inactive | inactive | inactive | inactive | inactive | inactive | inactive | inactive |
